# From ChEMBL document CHEMBL3988442, “University of Dundee, Small-Polar-MMV Screening Library” (2021)
# For some assays here: Measured potencies and affinities stand elsewhere.
# Key:
# Parameters in all cases: scale not given: direction of the effect not stated beside the values
# [1] = target: Protein translocase subunit SecA (Escherichia coli (strain K12)) (UniProt P10408); assay: Assay to Identify E. coli SecA ATPase Inhibitors; format: functional; details: 30 µM
# [2] = target: T1, Ubiquitin-activating enzyme e1, putative (Leishmania donovani (strain BPK282A1)) (UniProt E9BSI1); assay: Leishmania donovani Ubiquitin Activating Enzyme (LdE1); format: functional; details: 30 µM
# T1 sequence (whole entry): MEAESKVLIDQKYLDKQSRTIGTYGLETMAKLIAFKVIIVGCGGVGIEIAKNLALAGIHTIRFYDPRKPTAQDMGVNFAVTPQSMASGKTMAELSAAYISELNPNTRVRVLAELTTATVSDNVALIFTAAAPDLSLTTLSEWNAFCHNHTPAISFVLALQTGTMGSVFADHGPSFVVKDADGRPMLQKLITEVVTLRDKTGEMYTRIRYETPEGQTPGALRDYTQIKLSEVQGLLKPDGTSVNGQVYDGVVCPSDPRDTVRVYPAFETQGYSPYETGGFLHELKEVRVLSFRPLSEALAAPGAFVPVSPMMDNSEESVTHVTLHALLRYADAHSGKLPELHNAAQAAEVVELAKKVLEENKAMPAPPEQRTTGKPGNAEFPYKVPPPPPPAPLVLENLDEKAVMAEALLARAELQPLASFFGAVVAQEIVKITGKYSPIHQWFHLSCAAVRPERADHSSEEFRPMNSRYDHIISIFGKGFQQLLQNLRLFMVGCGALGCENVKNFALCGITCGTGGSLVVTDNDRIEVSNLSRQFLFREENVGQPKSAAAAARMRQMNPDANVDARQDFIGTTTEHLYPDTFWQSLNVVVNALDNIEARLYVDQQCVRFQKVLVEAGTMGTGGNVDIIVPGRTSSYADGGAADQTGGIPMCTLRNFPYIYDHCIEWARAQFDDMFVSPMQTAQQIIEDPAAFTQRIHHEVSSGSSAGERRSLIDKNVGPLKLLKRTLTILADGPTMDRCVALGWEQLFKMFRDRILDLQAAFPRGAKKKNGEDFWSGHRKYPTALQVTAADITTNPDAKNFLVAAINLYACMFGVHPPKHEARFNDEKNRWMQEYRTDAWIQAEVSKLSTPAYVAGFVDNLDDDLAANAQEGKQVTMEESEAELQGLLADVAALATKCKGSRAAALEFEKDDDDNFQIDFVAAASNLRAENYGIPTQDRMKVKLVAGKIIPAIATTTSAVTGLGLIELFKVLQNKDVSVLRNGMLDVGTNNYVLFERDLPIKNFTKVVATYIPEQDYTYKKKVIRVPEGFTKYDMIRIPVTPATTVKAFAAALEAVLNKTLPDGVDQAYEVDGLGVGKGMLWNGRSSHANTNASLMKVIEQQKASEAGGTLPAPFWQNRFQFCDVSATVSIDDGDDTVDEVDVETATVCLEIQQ
# [3] = target: Sialic acid-binding Ig-like lectin 9 (Homo sapiens) (UniProt Q9Y336); assay: Hs-Siglec9 ALPHAscreen SOP 20170721; details: 10 µM
# Trypanosoma cruzi = assay: Trypanosoma cruzi phosphomannomutase and mannose-1-phosphate guanylyltransferase assay; format: functional; details: 10 µM
# [4] = target: T2, Arginase-2, mitochondrial (Homo sapiens) (UniProt P78540); assay: in vitro enzyme assay to detect the production of urea directly proportional to the activity of Arginase II; format: functional; details: 33.3 µM; note: in the data most compounds retested in dose-response had high values
# T2 sequence (whole entry): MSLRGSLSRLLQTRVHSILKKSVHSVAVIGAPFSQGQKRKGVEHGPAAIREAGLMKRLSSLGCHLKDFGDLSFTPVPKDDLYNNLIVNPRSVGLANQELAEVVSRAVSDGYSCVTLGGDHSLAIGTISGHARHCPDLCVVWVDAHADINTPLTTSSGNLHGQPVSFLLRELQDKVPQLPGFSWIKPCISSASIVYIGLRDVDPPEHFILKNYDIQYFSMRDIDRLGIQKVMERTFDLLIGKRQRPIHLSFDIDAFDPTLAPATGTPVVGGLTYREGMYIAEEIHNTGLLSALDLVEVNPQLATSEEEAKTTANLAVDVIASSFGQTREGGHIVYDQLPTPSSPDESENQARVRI
# [5] = target: T3, Proteasome subunit beta (Trypanosoma cruzi) (UniProt O96673); assay: Trypanosoma cruzi proteasome chymotrypsin-like activity (TcProtChymo) assay.; note: in the data most compounds retested in dose-response had high values; format: functional; details: 9.37 µM
# T3 sequence (whole entry): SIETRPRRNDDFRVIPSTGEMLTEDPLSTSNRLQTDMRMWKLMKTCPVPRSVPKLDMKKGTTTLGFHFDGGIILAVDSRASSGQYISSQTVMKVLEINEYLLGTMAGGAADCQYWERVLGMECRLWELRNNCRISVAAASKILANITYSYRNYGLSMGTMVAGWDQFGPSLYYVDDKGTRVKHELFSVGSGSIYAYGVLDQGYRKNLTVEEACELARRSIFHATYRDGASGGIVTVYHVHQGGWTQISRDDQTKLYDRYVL
# Homo sapiens = organism: Homo sapiens; assay: To identify inhibition of the IFN signalling (Jak-Stat) pathway via expression of an eGFP reporter gene under the control of an IFN-stimulated response element (ISRE) containing MxA promoter.; format: functional; details: 30 µM
# [6] = target: T4, Tyrosyl-tRNA synthetase, putative (Trypanosoma cruzi (strain CL Brener)) (UniProt Q4DSP6); assay: Trypanosoma cruzi tyrosyl tRNA synthetase (TcYRS) _High Tyrosine SOP; format: functional; details: 30 µM; note: in the data most compounds retested in dose-response had high values
# T4 sequence (whole entry): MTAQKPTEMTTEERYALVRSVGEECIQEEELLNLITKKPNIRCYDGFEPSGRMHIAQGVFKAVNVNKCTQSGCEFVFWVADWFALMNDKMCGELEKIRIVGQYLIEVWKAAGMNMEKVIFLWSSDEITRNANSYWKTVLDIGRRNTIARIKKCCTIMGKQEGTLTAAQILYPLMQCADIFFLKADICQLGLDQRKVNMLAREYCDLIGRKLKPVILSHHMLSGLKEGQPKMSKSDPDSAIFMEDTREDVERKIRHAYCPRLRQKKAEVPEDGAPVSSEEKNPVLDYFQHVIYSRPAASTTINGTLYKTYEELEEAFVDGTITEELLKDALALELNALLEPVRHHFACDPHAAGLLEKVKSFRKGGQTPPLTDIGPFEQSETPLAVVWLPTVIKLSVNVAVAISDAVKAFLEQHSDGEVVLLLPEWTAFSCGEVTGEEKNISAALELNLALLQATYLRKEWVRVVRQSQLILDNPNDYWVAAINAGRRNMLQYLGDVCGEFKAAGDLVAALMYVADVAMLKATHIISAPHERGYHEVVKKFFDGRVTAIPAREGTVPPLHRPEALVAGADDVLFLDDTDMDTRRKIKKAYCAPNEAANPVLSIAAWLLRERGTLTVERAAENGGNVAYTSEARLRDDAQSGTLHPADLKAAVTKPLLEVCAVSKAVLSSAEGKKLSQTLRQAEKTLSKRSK
# [7] = target: T4, Tyrosyl-tRNA synthetase, putative (Trypanosoma cruzi (strain CL Brener)); assay: Trypanosoma cruzi tyrosyl tRNA synthetase (TcYRS) SOP; format: functional; details: 30 µM
# [8] = target: Chromo domain-containing protein 1 (Saccharomyces cerevisiae (strain ATCC 204508 / S288c) (Baker's yeast)) (UniProt P32657); assay: ScCHD-1 Enzyme Inhibition Assay; format: functional; details: 30 µM; note: in the data most compounds retested in dose-response had high values
# Chromo domain-containing protein 1 (Saccharomyces cerevisiae (strain ATCC 204508 / S288c) (Baker's yeast)), sequence (P32657 whole entry, the tested form may be a part): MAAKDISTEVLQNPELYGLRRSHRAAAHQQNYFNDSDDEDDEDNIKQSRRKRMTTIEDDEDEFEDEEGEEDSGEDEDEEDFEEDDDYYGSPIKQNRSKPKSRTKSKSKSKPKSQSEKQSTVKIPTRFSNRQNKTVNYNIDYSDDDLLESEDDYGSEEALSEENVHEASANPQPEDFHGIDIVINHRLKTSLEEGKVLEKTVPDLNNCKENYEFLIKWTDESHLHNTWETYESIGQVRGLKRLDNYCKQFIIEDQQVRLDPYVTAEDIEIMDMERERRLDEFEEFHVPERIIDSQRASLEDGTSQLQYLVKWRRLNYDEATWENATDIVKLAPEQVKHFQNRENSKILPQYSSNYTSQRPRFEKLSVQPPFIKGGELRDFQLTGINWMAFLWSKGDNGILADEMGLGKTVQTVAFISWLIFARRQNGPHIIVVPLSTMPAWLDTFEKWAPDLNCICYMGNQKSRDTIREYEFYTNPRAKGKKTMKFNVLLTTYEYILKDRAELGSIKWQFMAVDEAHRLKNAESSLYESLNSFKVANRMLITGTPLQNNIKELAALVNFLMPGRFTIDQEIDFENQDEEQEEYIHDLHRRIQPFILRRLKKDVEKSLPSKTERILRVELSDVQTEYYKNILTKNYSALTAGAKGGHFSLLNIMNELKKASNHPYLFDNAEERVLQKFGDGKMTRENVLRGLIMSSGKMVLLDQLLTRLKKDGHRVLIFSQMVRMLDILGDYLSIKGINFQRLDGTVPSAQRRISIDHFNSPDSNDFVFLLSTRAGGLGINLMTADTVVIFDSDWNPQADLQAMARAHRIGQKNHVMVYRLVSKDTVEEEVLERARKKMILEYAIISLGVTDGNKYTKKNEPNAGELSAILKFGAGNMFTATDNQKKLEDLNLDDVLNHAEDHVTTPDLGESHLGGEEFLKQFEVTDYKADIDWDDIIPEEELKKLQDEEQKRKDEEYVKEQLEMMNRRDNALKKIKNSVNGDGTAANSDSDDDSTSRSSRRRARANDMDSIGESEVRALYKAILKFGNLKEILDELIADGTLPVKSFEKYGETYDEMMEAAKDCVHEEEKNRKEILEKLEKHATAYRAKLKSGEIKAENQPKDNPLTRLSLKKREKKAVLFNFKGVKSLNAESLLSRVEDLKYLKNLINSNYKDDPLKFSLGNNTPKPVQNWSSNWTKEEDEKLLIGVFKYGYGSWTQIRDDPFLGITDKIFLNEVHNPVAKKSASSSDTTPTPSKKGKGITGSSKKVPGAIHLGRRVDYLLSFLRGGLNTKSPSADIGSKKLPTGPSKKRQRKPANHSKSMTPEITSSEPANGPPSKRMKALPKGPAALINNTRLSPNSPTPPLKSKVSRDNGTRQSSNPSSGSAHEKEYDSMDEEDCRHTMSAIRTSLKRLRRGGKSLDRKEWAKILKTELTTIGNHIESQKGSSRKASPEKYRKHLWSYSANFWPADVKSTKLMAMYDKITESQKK
# Sialic acid-binding Ig-like lectin 9 (Homo sapiens), sequence (Q9Y336 whole entry): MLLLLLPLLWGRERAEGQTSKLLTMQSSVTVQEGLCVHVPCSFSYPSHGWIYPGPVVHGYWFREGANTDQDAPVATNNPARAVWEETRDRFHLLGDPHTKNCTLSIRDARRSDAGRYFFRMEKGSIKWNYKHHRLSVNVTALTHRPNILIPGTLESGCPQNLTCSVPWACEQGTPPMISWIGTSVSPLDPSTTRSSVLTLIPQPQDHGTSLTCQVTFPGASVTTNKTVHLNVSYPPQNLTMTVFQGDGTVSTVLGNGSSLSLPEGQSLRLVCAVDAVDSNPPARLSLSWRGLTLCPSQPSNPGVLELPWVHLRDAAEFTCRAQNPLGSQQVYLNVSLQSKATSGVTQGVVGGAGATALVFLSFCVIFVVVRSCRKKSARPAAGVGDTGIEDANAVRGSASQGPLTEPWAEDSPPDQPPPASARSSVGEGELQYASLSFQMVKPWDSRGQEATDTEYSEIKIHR
# Protein translocase subunit SecA (Escherichia coli (strain K12)), sequence (P10408 whole entry): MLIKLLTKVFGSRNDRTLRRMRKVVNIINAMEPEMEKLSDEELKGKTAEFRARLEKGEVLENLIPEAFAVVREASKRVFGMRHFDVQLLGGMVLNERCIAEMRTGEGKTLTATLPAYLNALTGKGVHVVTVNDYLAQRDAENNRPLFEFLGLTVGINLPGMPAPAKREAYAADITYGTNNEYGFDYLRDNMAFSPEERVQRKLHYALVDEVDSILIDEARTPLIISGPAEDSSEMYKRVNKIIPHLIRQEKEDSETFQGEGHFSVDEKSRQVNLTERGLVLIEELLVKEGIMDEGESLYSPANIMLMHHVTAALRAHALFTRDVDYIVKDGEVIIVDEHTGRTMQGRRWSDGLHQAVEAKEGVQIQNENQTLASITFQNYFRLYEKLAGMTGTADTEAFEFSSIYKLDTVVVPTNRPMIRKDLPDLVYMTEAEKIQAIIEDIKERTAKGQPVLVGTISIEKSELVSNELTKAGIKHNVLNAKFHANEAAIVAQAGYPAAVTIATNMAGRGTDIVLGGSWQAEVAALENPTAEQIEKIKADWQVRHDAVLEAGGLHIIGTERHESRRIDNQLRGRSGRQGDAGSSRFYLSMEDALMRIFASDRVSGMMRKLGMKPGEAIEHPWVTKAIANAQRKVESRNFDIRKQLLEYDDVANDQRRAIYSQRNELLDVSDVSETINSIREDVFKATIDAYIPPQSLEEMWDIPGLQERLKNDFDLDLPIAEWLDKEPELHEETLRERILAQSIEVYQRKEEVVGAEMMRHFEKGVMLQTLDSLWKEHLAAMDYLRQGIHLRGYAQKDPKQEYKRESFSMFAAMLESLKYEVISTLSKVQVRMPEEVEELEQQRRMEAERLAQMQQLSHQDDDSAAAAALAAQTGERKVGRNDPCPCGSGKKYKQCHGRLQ
SMILES,Percent Effect [1] [%],Percent Effect [2] [%],Percent Effect [3] [%],Percent Effect (Trypanosoma cruzi) [%],Percent Effect [4] [%],Percent Effect [5] [%],Percent Effect (Homo sapiens) [%],Percent Effect [6] [%],Percent Effect [7] [%],Percent Effect [8] [%]
O=C(O)c1ccc2ccc(N3CCN(CC4CC4)CC3)n2c1,-3.4,14.3,1.31,3.38,2.74,9.7,7.8,18.4,12.5,-4.22
COc1ccc(S(N)(=O)=O)cc1C(=O)N(C)Cc1cc(C)on1,1.97,20.5,-20.8,1.41,-2.87,16,15.7,1.44,18.1,-7.04
COCC(=O)N1CCC2(CC1)CCN(Cc1ccccn1)C2=O,-4.26,-3.9,-5.87,-2.24,-3.64,1.5,-7.24,-2.63,-5.13,0.829
Cc1cnn(CC2CN(CC(=O)NCc3ccccn3)CCO2)c1 (stereo not given),-3.5,8,4.57,4.62,-4.88,5.17,2.48,3.68,10.3,-8.5
Cc1cc(C(=O)O)cc(S(=O)(=O)Nc2ccc3c(c2)OCO3)c1C,-0.174,2.56,-9.72,2.91,3.69,19.7,-15.4,-4.31,10.8,-3.33
Cc1cccc(N2CC[C@@H]3CN(Cc4csc(C)n4)CCO[C@@H]3C2)n1,-6.02,-14.3,-1.28,6.52,-6.88,7.15,-15.6,1.58,-5.13,-0.609
Cn1cc(-c2nnn3c2COC(CNCc2nccs2)C3)cn1 (stereo not given),-3.81,11.7,1,4.19,10.5,11.6,6.11,5.79,17.9,8.68
Cc1noc(C)c1CN(C)CCC(=O)N1CCc2sccc2C1,-4.9,0,7.48,-1,0.444,8.74,17.8,4.74,5.13,-7.86
CCn1ccnc1CNCC1CCCN1c1cc(NC)ncn1 (stereo not given),-2.03,0,1.76,-5.62,2.66,4.5,12.1,4.74,5.13,-7.63
CC(=O)N(Cc1noc(C2CC2)n1)C1CCN(Cc2ccncc2)C1 (stereo not given),-3.41,5.13,-20.1,11.6,-4.51,4.86,4.66,1.44,10.8,-5.11
N#Cc1c(C2CC2)cc(-c2ccc(O)cc2)nc1N,-6.18,2.7,3.32,-1.46,4.54,23.6,48.6,-0.532,7.32,-2.85
